# KB-V1 MDR tox = kills drug-selected multidrug resistant KB-V1 cells | AID 1347076 | 400,000 compounds, 3.4% hits | KB-V1 MDR cells viability, CellTiter-Glo, 72 h | Potency, µM (doses to about 46.1 µM), most hits filed as cytotoxic; note: % is set by controls: 0 for no effect and ±100 for the full control effect; nearly all actives have a fitted effect of over 60% in size
#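 Drug-selected KB-V1 cells, grown in DMEM lacking phenol red with 10% FBS, receive compound titrations; after three days at 37 degrees C, surviving cell ATP is quantified by CellTiter-Glo luminescence and responses normalized and curve-fitted.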
# KB-3-1 tox = KB-3-1 parental cell cytotoxicity; 400,000 compounds, 1.4% hits; KB-3-1 viability, CellTiter-Glo ATP luminescence, 72 h; Potency, µM (highest dose often 46.1 µM), most hits filed as cytotoxic; note: % is set by controls: 0 for no effect and ±100 for the full control effect; nearly all actives have a fitted effect of over 60% in size
#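 Screening of KB-3-1 cells (DMEM, 10% FBS, phenol-red free) ran from lowest to highest compound concentration; after 72 h at 37 °C viability was read luminescently and curves fitted.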
# PINK1 modulator = changes PINK1 expression; PINK1 immunofluorescence, high-content cytometry, 24 h; 410,000 compounds, 0.2% hits; Potency, µM (titrated, usually from 76.6 µM), for inactives: at the top dose activation (PINK1 increase), most hits filed as activators; AID 624263; active = well fitted activation curve with a large enough effect; inconclusive = small, poorly fitted or top-dose-only effect; cell line not stated here; note: % of control where 0% means no effect; nearly all actives have a fitted effect of over 65% in size
#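 Cells are seeded, rested 12 hours, then given compound at five concentrations or DMSO for 24 hours. After fixation, blocking and antibody staining, PINK1 amount and mitochondrial localization are scored; CCCP serves as control.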
# SW480 rereplic = inducers of DNA re-replication in SW480 colon cancer cells. SW480 DNA re-replication, Hoechst DNA content imaging, 48 h. Potency, µM (highest dose often 46.1 µM), for the others: at the highest dose re-replication activation, hits mostly activators. 340,000 compounds, 1.8% hits; note: % of control where 0% means no effect; nearly all actives have a fitted effect of over 55% in size
#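 250 cells/well; 23 nL cpd via pin tool; 48 hr, 37 C, 5% CO2; Hoechst 40 min; imager read of total nuclear intensity, ex 405/em 500-530 nm.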
# MCF10A rerep = DNA re-replication induction in MCF 10a cells; Potency, µM (highest dose often 46.1 µM), for inactives: top-dose activity, positive = re-replication, usual class: activators; 350,000 compounds, 2.9% hits; MCF 10A DNA re-replication, Hoechst nuclear intensity, 48 h; note: % of control where 0% means no effect; nearly all actives have a fitted effect of over 50% in size
# Active calls of the source: *; i = inactive; ? = inconclusive; · = not tested or not shown; [ ] = another dose, or the depositor's remark. Sampled rows, rich in hits. Any-hit rate of the full collection: about 6.7%. Unless noted, calls come from the whole dose curve; as a rule, active = well fitted curve in the direction sought with a large enough effect; inconclusive = small, poorly fitted or top-dose-only effect, or another doubt; inactive = no such curve, though single readings can be large; an effect the other way counts as inactive or inconclusive. Potency is the fitted concentration of half-maximal effect.
SMILES,KB-V1 MDR tox,KB-3-1 tox,PINK1 modulator,SW480 rereplic,MCF10A rerep
COc1ccc[n+](CC(=O)c2ccc(F)cc2)c1,i,?,1%,·,·
Cc1cccc(S(=O)(=O)c2c(N)n(-c3ccccc3)c3nc4ccccc4nc23)c1,2.9µM*,i,1%,-1%,8%
CC(=O)c1sc2nc(-c3ccc(C)cc3)c3c(c2c1N)CCCC3,18µM*,i,1%,2.9µM*,2.3µM*
COc1ccc(/C=C/C(=O)NCC2Cc3cccc(-c4nc(C)cnc4C)c3O2)cc1OC (centres undefined),·,·,1%,·,·
CN(C)CCCN1C(=O)c2cccc3c(Br)ccc(c23)C1=O,?,?,-1%,?,7.3µM*
O=C(OCCF)N1CCN(/[N+]([O-])=N/Oc2ccc([N+](=O)[O-])cc2[N+](=O)[O-])CC1,·,·,1%,·,·
CCC(C)Nc1nc(-c2ccccn2)nc2ccccc12 (centres undefined),?,15µM*,22%,6%,0%
COc1ccccc1N(C)S(=O)(=O)c1ccc(Cl)c(C(=O)OCc2c(C)noc2C)c1,i,i,-2%,?,16µM*
Cc1noc(C)c1CSc1nc2ccccc2s1,i,i,0%,-3%,27%
COCCCN(Cc1ccco1)C(=O)c1cc2c(s1)-c1ccccc1OC2,10µM*,?,4%,·,·
CCOC(=O)c1cc(Br)c(=O)n2ccccc12,15µM*,i,-1%,-5%,-2%
COc1ccccc1Cc1c(-c2ccc(C)cc2)nc2cc(C)c(Br)c(C)n12,?,i,4%,·,·
Cc1cc(NC(c2cccnc2)c2ccc3cccnc3c2O)no1 (centres undefined),?,?,1%,1.5µM*,10µM*
CCSc1nccc(-c2nn(-c3ccc(C)cc3)ccc2=O)n1,2.6µM*,2.1µM*,1%,7.3µM*,5.2µM*
CCOC(=O)c1oc2ccc(S(=O)(=O)N3CCOCC3)cc2c1C,i,i,-7%[38.3 µM],-11%,-2%
O=C(NCCC1=CCCCC1)c1c(O)nc2ccccn2c1=O,?,i,2%,0%,-1%
CC1CCCC(NC(=O)CNC(=S)N(Cc2ccccc2)Cc2cccs2)C1C (centres undefined),?,i,9%,?,13µM*
COC(=O)c1ccc(Oc2nc(Nc3ccccc3)nc(N(C)C)n2)cc1,15µM*,i,4%,13%,?
CC1(C)CC(=O)C(N=Nc2cc(C(F)(F)F)ccc2Cl)=C(O)C1,i,i,7%,-18%,0.52µM*
CC1=Nc2ccccc2N=C(NC(=O)CSc2nnnn2-c2ccccc2)C1c1ccccc1 (centres undefined),13µM*,i,-4%,0%,8%
COc1ccc(/C=C\c2nccc3c2[nH]c2ccccc23)cc1,i,i,1%,·,·
Cc1ccc(N(C(=O)c2csnn2)C(C(=O)NC2CCCC2)c2cccnc2)c(C)c1 (centres undefined),i,?,-2%,?,-17%
COc1ccc(CCn2c(=S)[nH]c(=O)c3cccnc32)cc1OC,·,·,3%,·,·
N#Cc1ccccc1NC(=O)c1ccc2c(Cl)c3c(nc2c1)CCCC3,8.2µM*,i,-1%,-1%,1%
O=C1CCCc2c1cc(C(=O)O)c(=O)n2-c1ccccc1,i,i,0%,-2%,-1%
SMILES,KB-V1 MDR tox,KB-3-1 tox,PINK1 modulator,SW480 rereplic,MCF10A rerep
Cc1ccc(CN2C(=O)C(F)(F)Oc3ccc(C)cc32)cc1,i,i,2%,·,·
Oc1ccc(-c2nc3c4c(ncn3n2)-c2ccccc2CC42CCCC2)cc1,?,i,0%,1%,4.6µM*
COc1ccc(NC(=S)NNC(=S)Nc2cccc(C(F)(F)F)c2)cc1,i,i,4%,-35%,15µM*
Cc1ccc2nc(/C(C#N)=C/c3ccc(-c4ccccc4C(=O)O)o3)[nH]c2c1,i,i,0%,-5%,27%
COc1ccc(CCNc2ccc(C(CC(N)=O)NC(=O)c3cc(OC)ccc3OC)cc2[N+](=O)[O-])cc1 (centres undefined),i,i,1%,-3%,-6%
COc1ccccc1C(=O)Nc1ccc(N2CCN(C(C)=O)CC2)cc1,i,i,3%,-16%,-28%
